Screening results from PubChem BioAssay.
Most compounds without a hit are left out; they make up all but 4.8% or so of the library.
PfHsp90 set2 – reduces growth (ATP signal) of yeast expressing P. falciparum Hsp90 | inhibition, % at 9.4 µM | actives 0.32% (n = 310,000) | S. cerevisiae expressing PfHsp90, BacTiter-Glo ATP, 48 h; yeast lacking PDR1 and PDR3 efflux regulators | AID 504621;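 active = every replicate shows inhibition above about 80%, whatever the replicate mean, limit read from the data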
NALP1 inh – blocks the NALP1 inflammasome reconstituted in yeast; S. cerevisiae NALP1/ASC/caspase-1 growth, X-gal OD620, 72 h; AID 2071; inhibition, % at 10 µM; actives 0.61% (n = 280,000); in the data active = inhibition mostly above about 24%, no sharp cut-off; inactive = mostly below about 32%
tim23-1 inh – growth inhibitors of tim23-1 mutant yeast; AID 463212; actives 1.3% (n = 330,000); inhibition, % at 20 µM; S. cerevisiae tim23-1 growth, BacTiter-Glo luminescence, 24 h;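 active = growth inhibition of the mutant yeast at or above 50%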;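 also: temperature-sensitive mutant grown at 25 °C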
TIM10 inh – inhibits growth of TIM10 yeast strain. S. cerevisiae TIM10 strain growth, BacTiter-Glo luminescence, 24 h. inhibition, % at 10 µM. actives 1.4% (n = 330,000). AID 463195;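 active = inhibition of 40% or more at the single tested concentration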;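 also: wild-type TIM10 isogenic control strain grown at permissive 25 °C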
SKKanGAS inh – blocks kanamycin growth of S. pyogenes SKKanGAS strain; BacTiter-Glo, 6 h; inhibition, % at 7.5 µM; actives 1.3% (n = 300,000);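 active = mean replicate score, as percent of positive control median, at least 50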;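 also: strain carries kanamycin resistance gene driven by streptokinase promoter and grows in 40 µg/ml kanamycin; loss of luminescence reflects streptokinase promoter inhibition or plain growth inhibition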
tim10-1 inh – tim10-1 yeast growth inhibition | S. cerevisiae tim10-1 ts strain growth, BacTiter-Glo, 24 h | inhibition, % at 20 µM | actives 2.2% (n = 330,000) | AID 463190;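 active = inhibition of at least 40%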;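 also: mutant grown at 25 °C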
tim10-1 conf – tim10-1 yeast growth inhibition, confirmed; actives 56% (n = 7,400); S. cerevisiae tim10-1 ts strain growth, BacTiter-Glo, 24 h; inhibition, % at 20 µM; shares compounds with tim10-1 inh; AID 463213;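 active = inhibition of yeast growth at or above a set limit in either of two repeat tests at 20 µM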;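 also: tim10-1 mutant grown at permissive 25 °C to find synthetic lethal compounds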
TIM10 conf – confirmation of TIM10 yeast growth inhibitors. inhibition, % at 10 µM. shares compounds with TIM10 inh. actives 63% (n = 4,600). S. cerevisiae tim10 strain growth, BacTiter-Glo luminescence, 24 h;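 active = inhibition of yeast growth at or above a set limit in either of two replicates at 10 µM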; also: this counterscreen used the strain with wild-type TIM10
Large screens that a line does not name were inactive (follow-up assays come after a bar, where shown); ! = not confirmed by another sample.

Fc1ccc2c(c1)nnn2C1CCN(Cc2nnnn2CCc2ccccc2)CC1	tim10-1 inh 40.5 (no result: PfHsp90 set2) | tim10-1 conf inactive
CCCCCCCC(=O)NC(Oc1ccccc1[N+](=O)[O-])C(Cl)(Cl)Cl (stereo not drawn)	none
Cc1ccccc1-[n+]1c(-c2ccccc2)cc(-c2ccccc2)cc1-c1ccccc1	tim10-1 inh 42.4 (no result: NALP1 inh) | tim10-1 conf inactive
O=C1/C(=C/c2cc([N+](=O)[O-])ccc2Cl)N2CCC1CC2	tim10-1 inh 47.8 | tim10-1 conf 35.3
CN1CC(C(=O)c2cccc(C(F)(F)F)c2)C(c2ccc(Cl)cc2)C1 (stereo not drawn)	tim10-1 inh 41.2 | tim10-1 conf inactive
COCCNC(=O)CN1C(=O)C(C)N=C(c2ccccc2)c2cc(Cl)ccc21 (stereo not drawn)	tim10-1 inh 41.0 | tim10-1 conf inactive
Oc1c(Cl)cccc1Cc1cc(Cl)cc(Cl)c1O	PfHsp90 set2 109.2 (no result: NALP1 inh, tim23-1 inh, TIM10 inh, SKKanGAS inh, tim10-1 inh)
O=c1c2ccccc2nc(-c2ccccc2)n1-c1ccccc1	none
CCOC(=O)c1c(-n2c(C)cc(/C=C3\C(=O)NC(=O)N(C)C3=O)c2C)sc2c1CCCC2	none
O=C(c1ccc2c(c1)N(Cc1ccccc1)CCS2)N1CCC2(CC1)OCCO2	tim10-1 inh 42.2 | tim10-1 conf inactive
CCC1=Nc2cc(C(=O)N3CCC4(CC3)OCCO4)ccc2Sc2ccccc21	none
NCCc1c(Cc2ccccc2)[nH]c2ccccc12	none (no result: PfHsp90 set2, NALP1 inh)
O=[N+]([O-])c1ccc(Cl)c([N+](=O)[O-])c1	tim10-1 inh 45.4 (no result: NALP1 inh, SKKanGAS inh) | tim10-1 conf 38.9
C=CCCC1(CC(C)C)C(=O)NC(=S)NC1=O	none (no result: NALP1 inh, tim23-1 inh, TIM10 inh, SKKanGAS inh, tim10-1 inh)
Cc1c(CCN)ccc2c1[nH]c1ccccc12	tim10-1 inh 40.7 | tim10-1 conf inactive
C/C(=N\Nc1ccccc1)c1c(O)n(Cc2ccccc2)c(=O)[nH]c1=O	none
CCOC(=O)C1(CCc2ccccc2)CCN(C(C)CSC)CC1 (stereo not drawn)	none (no result: NALP1 inh, tim23-1 inh, TIM10 inh, tim10-1 inh)
CSc1ccc(CNC(C)C(O)c2ccccc2)cc1 (stereo not drawn)	none (no result: PfHsp90 set2)
Cc1nn(CCC#N)c2c1P(=S)(N1CCCC1)OC(c1ccc(F)cc1)=N2 (stereo not drawn)	tim10-1 inh 43.1 | tim10-1 conf 32.8
O=C(CN1CCOCC1)Nc1ccc(Br)cc1C(=O)c1ccccc1	tim10-1 inh 40.3 | tim10-1 conf inactive
CCN(CC)S(=O)(=O)c1cc(NC(=O)C(C)N2CC=C(c3ccccc3)CC2)ccc1C (stereo not drawn)	tim10-1 inh 40.0 | tim10-1 conf inactive
COC(=O)C1=C(c2cc3ccccc3o2)C[C@@H]2CC[C@H]1N2C(=O)NC(C)C	none (no result: NALP1 inh)
Cc1nc2cc(-c3ccccc3)nn2c(C)c1CCC(=O)N1CCC2(CC1)OCCO2	none (no result: PfHsp90 set2)
CC(C)CNC(=O)c1c(N)n(Cc2ccc3c(c2)OCO3)c2nc3ccccc3nc12	tim10-1 inh 43.5 | tim10-1 conf inactive
c1ccc(CCn2nnnc2CN2CCC(n3nnc4ccccc43)CC2)cc1	none
Nc1c(C(=O)NC2CCCC2)c2nc3ccccc3nc2n1CC1CCCO1 (stereo not drawn)	tim10-1 inh 55.6 | tim10-1 conf inactive
CC1CC(C)(O)CC(C(O)CC2CC(=O)NC(=O)C2)C1=O (stereo not drawn)	none (no result: NALP1 inh, tim23-1 inh, TIM10 inh, SKKanGAS inh, tim10-1 inh)
O=c1c2ccccc2[se]n1-c1ccccc1	SKKanGAS inh 88.3, tim10-1 inh 55.2 | tim10-1 conf 89.6
Oc1ccc(C2NCc3ccccc3-n3cccc32)cc1Cl (stereo not drawn)	tim10-1 inh 44.2! | tim10-1 conf 33.8
CCc1ccc(OCC(=O)N2CCN(Cc3ccc4c(c3)OCO4)CC2)cc1	none
Cc1oc2ccc(OC(=O)N(C)C)cc2c1C(=O)OC(C)C	tim10-1 inh 41.6 | tim10-1 conf inactive
O=C(c1cc2cc(F)ccc2[nH]1)N1CCC2(CC1)OCCO2	none
Cc1cccc(-c2nc3ccc(C(=O)N4CCC5(CC4)OCCO5)cc3nc2-c2cccc(C)c2)c1	tim10-1 inh 40.3 | tim10-1 conf inactive
Nc1c(C(=O)NCC2CCCO2)c2nc3ccccc3nc2n1Cc1ccco1 (stereo not drawn)	none
COC(=O)C1CN(C#N)N(c2ccc(Cl)cc2)C12c1ccccc1-c1ccccc12 (stereo not drawn)	PfHsp90 set2 96.1, SKKanGAS inh 67.1, tim10-1 inh 58.0 | tim10-1 conf 42.5
Cc1nc2c(-c3ccc(F)cc3)c(C)nn2c(C)c1CCC(=O)N1CCC2(CC1)OCCO2	tim10-1 inh 40.1 (no result: PfHsp90 set2) | tim10-1 conf inactive
CCCNC(=O)N1[C@H]2CC[C@@H]1C(C(=O)OC)=C(c1cc3ccccc3s1)C2	none (no result: NALP1 inh)
O=C(COC(=O)Cc1ccccc1)Nc1ccc(SC(F)F)cc1	tim10-1 inh 43.5 (no result: NALP1 inh, SKKanGAS inh) | tim10-1 conf inactive
CCCCCSc1cc(OC)c(CCN)cc1OC	none
Cc1cc(/C=C2\C(=O)NC(=O)N(c3ccc(Cl)cc3)C2=O)c(C)n1-c1sc2c(c1C#N)CCCC2	tim10-1 inh 41.1 | tim10-1 conf inactive
Oc1ccccc1-[n+]1c(-c2ccccc2)cc(-c2ccccc2)cc1-c1ccccc1	none (no result: NALP1 inh)
O=C(COc1ccc2ccccc2c1)N1CCN(Cc2c[nH]c3ccccc23)CC1	tim10-1 inh 50.0 | tim10-1 conf inactive
COc1ccccc1OP(=O)(Nc1ccc(Br)cc1)Oc1ccccc1OC	none
COc1ccc(NP(=O)(Oc2ccccc2OC)Oc2ccccc2OC)cc1	tim10-1 inh 40.6 | tim10-1 conf inactive
CC(C)N1CCN(Cc2ccc3c(c2)OCCO3)CC1CCO (stereo not drawn)	none
CC(C)(O)/C=C/C(=O)C(C)(O)C1C(O)CC2(C)C3CC=C4C(C=C(O)C(=O)C4(C)C)C3(C)C(=O)CC12C (stereo not drawn)	none (no result: NALP1 inh, tim23-1 inh, TIM10 inh, SKKanGAS inh, tim10-1 inh)
CC1(C)C(C(=O)N2CCN(c3ccc(Cl)cc3)CC2)C1(C)C	none
COC(=O)C(O)(c1ccc(NC(=S)NC(=O)c2ccccc2)cc1)C(F)(F)F (stereo not drawn)	TIM10 inh 45.5, tim10-1 inh 40.9 (no result: PfHsp90 set2) | tim10-1 conf inactive | TIM10 conf 33.0
O=C1/C(=C/c2cccc([N+](=O)[O-])c2)N2CCC1CC2	none
CCOC(=O)C1(CCc2ccccc2)CCN(Cc2cccc3c2OCO3)CC1	tim10-1 inh 40.0 | tim10-1 conf inactive
Cc1ccc(-c2nc(N(C)C3CCN(C)CC3)c3ccccc3n2)cc1	none
O=C1CC(N2CC=C(c3ccccc3)CC2)C(=O)N1c1ccc(F)cc1 (stereo not drawn)	tim10-1 inh 42.9 | tim10-1 conf 42.5
